Laboratory results reported in PubChem BioAssay (EPA / NIEHS).
“And” between values parts separate entries of the source, which are not always exact repeats. Equal entries are not always repeated. The source made the active and inactive calls. The calls were made as follows: active = hit-call score of the fitted dose curve at least 0.9, where 1 is the maximum; inactive = score below 0.9.

Assay: CCTE_Mundy_HCI_Cortical_NOG_NeuriteLength: CCTE's Neurite Outgrowth Assay in rat cortical cells for Neurite Length, Mundy Lab (AID 2284213);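 as to AC50: neurites imaged about 48 to 50 h after chemical exposure began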
Experimental: CCTE_Mundy_HCI_Cortical_NOG is a multiplexed, cell-based-readout assay that uses rat primary cortical cells with measurements taken at 50.33 hours after chemical dosing in a microplate: 96-well plate.CCTE_Mundy_HCI_Cortical_NOG_NeuriteLength is one of four components of the CCTE_Mundy_HCI_Cortical_NOG assay. It measures neurite outgrowth related to the neurite length using High Content Imaging of fluorescently labelled markers.[…] Using a type of morphology reporter, loss -of-signal activity can be used to understand developmental effects.
Exposure starts 2 hours post-plating by adding 10 ul of the working solution to 90 ul of media in the wells for a 1/10 dilution. Forty-eight hours after chemical treatment cells are fixed by direct addition of 100 ul of warm (37C) Dulbecco's phosphate buffered saline (DPBS) fixative solution containing 8% paraformaldehyde, 8% sucrose, and 0.1% of 3 mg/ml Hoechst 33342 into each well. Primary antibodies are prepared by dilution in Immunocytochemical Staining Buffer (ISB), 10X Dulbecco's PBS, 0.1% Saponin, 5% Bovine Serum Albumin, 0.5% NaN3 (Sodium Azide) and betaIII-tubulin (rabbit anti-betaIII-tubulin, 1:800) followed by Alexa Fluor-488 secondary (1:500) to label neuronal cell bodies and neurites. A Cellomics ArrayScan VTi HCS Reader is used for automated image acquisition and analysis of neurite outgrowth.

Question: For N#Cc1nn(-c2c(Cl)cc(C(F)(F)F)cc2Cl)c(N)c1S(=O)C(F)(F)F (configuration not stated), which outcome is on record?
Answer: The outcome was “inactive”.

Question: Which AC50 does the source give for CCCCC(CC)COC(=O)c1ccccc1C(=O)OCC(CC)CCCC (configuration not stated) here?
Answer: Its AC50 is 8.99 µM (active) and 15 µM (active).

Question: Which outcome does the source give for CNC(=O)ON=CC(C)(C)SC here?
Answer: The outcome was “inactive”.

Question: With Cc1ccc(-c2c(Cl)nc(C#N)n2S(=O)(=O)N(C)C)cc1 as the molecule, how does the AC50 read?
Answer: The AC50 was 85.3 µM (active).

Question: With CCCCNC(=O)n1c(NC(=O)OC)nc2ccccc21 as the molecule, how does the AC50 read?
Answer: The AC50 was 11.1 µM (active).

Question: For CCCCOC(=O)c1ccccc1C(=O)OCCCC, which outcome is on record?
Answer: Its outcome is “inactive”.

Question: With CCOc1cc(Oc2ccc(C(F)(F)F)cc2Cl)ccc1[N+](=O)[O-] as the molecule, how does the AC50 read?
Answer: Its AC50 is 50 µM (active).

Question: For CC(C)(C)c1ccc(CSc2cnn(C(C)(C)C)c(=O)c2Cl)cc1, which AC50 is on record?
Answer: Its AC50 is 0.00479 µM (active).

Question: For C=CCC1=C(C)[C@@H](OC(=O)[C@@H]2[C@@H](C=C(C)C)C2(C)C)CC1=O, which outcome is on record?
Answer: Its outcome is “inactive”.

Question: Which AC50 does the source give for CN(C)C(=S)SSC(=S)N(C)C here?
Answer: The AC50 was 0.0588 µM (active).

Question: With CO/C=C(/C(=O)OC)c1ccccc1Oc1cc(Oc2ccccc2C#N)ncn1 as the molecule, how does the AC50 read?
Answer: Its AC50 is 2.58 µM (active).

Question: With COC(=O)N(OC)c1ccccc1COc1ccn(-c2ccc(Cl)cc2)n1 as the molecule, how does the AC50 read?
Answer: The AC50 was 0.153 µM (active).

Question: With CCOC(=O)CC(SP(=S)(OC)OC)C(=O)OCC (configuration not stated) as the molecule, how does the AC50 read?
Answer: Its AC50 is 77.6 µM (active) and 15 µM (active).

Question: Which outcome does the source give for C=CCC1=C(C)C(OC(=O)C2C(C=C(C)C)C2(C)C)CC1=O (configuration not stated) here?
Answer: The outcome was “inactive”.

Question: For COP(=S)(OC)Oc1nc(Cl)c(Cl)cc1Cl, which AC50 is on record?
Answer: Its AC50 is 23.1 µM (active).

Question: For C=CC1(C)OC(=O)N(c2cc(Cl)cc(Cl)c2)C1=O (configuration not stated), which outcome is on record?
Answer: Its outcome is “inactive”.

Question: With COP(N)(=O)SC (configuration not stated) as the molecule, how does the outcome read?
Answer: The outcome was “inactive”.
